Results: PubChem BioAssay AID1347426 (Functional Genomics Laboratory (NCATS/FGL), 2020)
The campaign covered roughly 31,000 sequences. About 1,400 (4.5%) were called active. Shown is part of a subset that was picked to be rich in actives. Values without a mark were called inactive.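 The calls were made as follows: active = median seed-adjusted z-score above 1 or below -1; inactive = the rest.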

Test: Novel Modifiers of Survival Motor Neuron (SMN) Protein: Gene Identification via Genome-wide siRNA Screen;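 also: luminescence tracks full-length SMN protein made from the SMN2 reporter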
Conditions: HEK293T SMN2-luciferase reporter, siRNA knockdown, 72 h; actives lie on both sides
In short: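 siRNA screen, 10418 genes ×3 siRNAs; 1 pmol/well, lipid reverse transfection into HEK293T SMN2-luc reporter line. 72 h, 37 °C, 5% CO2; ONE-Glo readout. Data: neg-ctrl normalized, log10, MAD; hit = MAD >1.0 or < -1.0.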
With GAUCUACCGAAUACAAGAATT against GPR171 the median seed-adjusted z-score was -0.449. With CAACCCUACCAAUGCUACUTT against PTP4A2 the median seed-adjusted z-score was -1.45 (active). With GGACCAGACAACGAACUGATT against RNF135 the median seed-adjusted z-score was 0.581. With CGAACGAUUUCCCAAGUUATT against NXF1 the median seed-adjusted z-score was -4.46 (active). For GGAGAGACCAGUAAACCGATT against NSFL1C, the median seed-adjusted z-score was -0.0899. Sequence CAACAGCGAUUUGAUGGAATT against ERO1L has a median seed-adjusted z-score of -0.251. CUUCAUAUUUGACACCUAUTT against SLC25A26 gave a median seed-adjusted z-score of 0.0213. CAAUCUACCUAAUCAAGCUTT against ROD1 gave a median seed-adjusted z-score of 0.42. CACAAGAUAUCAGGAGAAATT against FCRL2 showed a median seed-adjusted z-score of -0.294. With GGGUGUAAUUCAUAAGGGUTT against PSMD1 the median seed-adjusted z-score was -1.61 (active). With GAUAAAAGGAUGGAUGAAATT against PRPF6 the median seed-adjusted z-score was -1.06 (active). AUACUGACUUCAUAGAAAATT against RGS2 showed a median seed-adjusted z-score of 0.00236. With GGUGGAUGGUAAUAAGGAATT against CTPS2 the median seed-adjusted z-score was 1.08 (active). Sequence CCUUUUUGCUGGACACUGUTT against PLEKHF1 has a median seed-adjusted z-score of 0.055. With GGAAAGGUCUAGAUCAGGATT against SEL1L2 the median seed-adjusted z-score was -0.342. For GCAUAAAUGAAAUCUCGGATT against ZMYND8, the median seed-adjusted z-score was -0.065. For CCACGUCUAAAGUCCGAAATT against KIF3C, the median seed-adjusted z-score was 0.0126. GGAUCUAUAGUGAUUGUCATT against TFRC gave a median seed-adjusted z-score of 0.019. With GAAACUCUCUUCAAGUCUATT against CKB the median seed-adjusted z-score was -0.236. Work on GCCUAAACAGUGACCGAUUTT against BDH1 yielded a median seed-adjusted z-score of -0.0253. Sequence AUUCAUCUCAUAAACAAAATT against BATF2 has a median seed-adjusted z-score of 0.714. In the case of CAGGCGCCUGAAGUACAUATT against SLC35A2, the median seed-adjusted z-score is reported as 1.06 (active). ACUUAGCACUUUAUAUUUATT against DUSP2 gave a median seed-adjusted z-score of 0.576. Sequence GUGACGGCUUUAGACCUGATT against PRTFDC1 has a median seed-adjusted z-score of 0.493. GUCCUUAUCUUUGCAAAUATT against ARL5B showed a median seed-adjusted z-score of -0.506. For CAAAUACCGUUAAGCUGGATT against HBA1, the median seed-adjusted z-score was -1.03 (active). For CUAAAGAGGUCAACAUUGATT against RGS16, the median seed-adjusted z-score was 0. For GGGAAGGUGUUACAGGCUATT against FAM62A, the median seed-adjusted z-score was -0.34. Work on GCGGCAAUCUUGGGAGUAATT against TMPRSS11B yielded a median seed-adjusted z-score of -0.545. For CCAACGACGUGGUGCAGAATT against CLDN14, the median seed-adjusted z-score was -0.456. Sequence GCCUCUUUCUGUCAGCAUUTT against SPAG4 has a median seed-adjusted z-score of -0.219. Work on GCCUCAAGGUUCACCUGAATT against PRDM1 yielded a median seed-adjusted z-score of -0.16. Sequence GGACGGAAAACAGUCUUAATT against OAS2 has a median seed-adjusted z-score of 0.0758. Work on CCAUCAACAUCGCAGAUGATT against ABHD11 yielded a median seed-adjusted z-score of -0.189. For GAGGUUUUCCAGACGGUGATT against EHD3, the median seed-adjusted z-score was 0.569. For CACCUAUAGUGACGAUAUATT against MEP1B, the median seed-adjusted z-score was 1.46 (active). Work on CCAUUGAAGUGGUUAAGAATT against CCNE2 yielded a median seed-adjusted z-score of 0.801. Work on GGCUUUUUAGAUUUCGAAATT against TIGD7 yielded a median seed-adjusted z-score of -0.116. For CGAGUUCUAUCUUGAGAAUTT against TEX13A, the median seed-adjusted z-score was -1.22 (active). With CCUGAAUCCUUAGACUUAATT against PROX1 the median seed-adjusted z-score was -0.372. With CCUGAAACCUCAGAACUUATT against PFTK2 the median seed-adjusted z-score was -1.16 (active). GGGAUAUUUUCUACGCUUUTT against DNAH5 gave a median seed-adjusted z-score of -0.45. For GAAGUAGACUUGAUACGAATT against AQR, the median seed-adjusted z-score was -1.56 (active). Sequence GCAUAAGAGGGAAUUCACATT against TAGLN has a median seed-adjusted z-score of 0.0485. Sequence GGAGUGCGAUGGACAAUUUTT against LCT has a median seed-adjusted z-score of 0.411. With GAUACAGUCUACGCAGUUATT against ATPAF1 the median seed-adjusted z-score was 0.393. CCAUGUCUUUCUAUCGCAATT against PLD2 showed a median seed-adjusted z-score of -0.743. Work on GCCUUCUCCUCUCAUAACATT against ZNF683 yielded a median seed-adjusted z-score of -0.452. Work on AGUGACAGAGUACAAGAUATT against EIF3G yielded a median seed-adjusted z-score of -0.198. In the case of GGUUGAAGAUGGUACUCCUTT against ADAMTS20, the median seed-adjusted z-score is reported as 1.44 (active). Sequence CCAAAGUGGGUGUCAACGATT against BGN has a median seed-adjusted z-score of 0.376. Work on CGACACUUUCUAUCGACAATT against UBA3 yielded a median seed-adjusted z-score of 0.605. Work on GCAUCACGCUCUCGAAGCATT against PTBP1 yielded a median seed-adjusted z-score of 0.578. Work on CCUUAAGAGGGAUGAUAAATT against SAFB yielded a median seed-adjusted z-score of -0.954. With GGAUGCACUUCUAAACUCATT against AKR1D1 the median seed-adjusted z-score was 0.211. With GACUUUGCAUUUCCUAGUATT against HSPA1A the median seed-adjusted z-score was -0.833. GAGGAAUUGUUGAUAAAGATT against MAGI2 showed a median seed-adjusted z-score of -0.23. Work on CCAUUGAUGCAACAGGUAATT against USO1 yielded a median seed-adjusted z-score of 0.21. With GGAAAGAACUACCUCCUGATT against TREH the median seed-adjusted z-score was 0.396. Work on GAUCUGGUCGAGUUUAAAATT against NAT2 yielded a median seed-adjusted z-score of -0.0495. AGGUGAUGUCGGUCGGAGATT against RAB24 gave a median seed-adjusted z-score of 0.123. In the case of CGAAGACUGUCUGAGACAATT against GPR52, the median seed-adjusted z-score is reported as -1.17 (active). Sequence GGACUUGGAUUAUGAACUATT against COL6A3 has a median seed-adjusted z-score of 0.341. For GGAGGCUAAUGGUUGCUUUTT against ARPC1B, the median seed-adjusted z-score was 0. With GGAGUUCUGUAACUCACUUTT against SLC38A2 the median seed-adjusted z-score was -1.04 (active). Sequence GCUCAAGGCAUUCUACAAATT against SLC25A1 has a median seed-adjusted z-score of 0.252. With CCAUCUAGCUUAUCGAUAUTT against DYRK3 the median seed-adjusted z-score was 0.358. In the case of CGAAGCUAGUGGAACAGUATT against SF3A1, the median seed-adjusted z-score is reported as -1.09 (active). GCAUUAGAAACUUACAAGATT against TROVE2 gave a median seed-adjusted z-score of 0.399. Sequence CCAUAAAUGCUACGAAUAUTT against EGFR has a median seed-adjusted z-score of 0.263. Sequence GAUUCACAUCGUCAAGAAATT against ZNF317 has a median seed-adjusted z-score of 0.087. UUUUGUUCAUAUAACGUCATT against IFNA1 gave a median seed-adjusted z-score of -0.625. For AGAGCAUUCACAAACUGAATT against RBM8A, the median seed-adjusted z-score was 0. With GGUUUGGAGCGAGAGUGGATT against ASB10 the median seed-adjusted z-score was 0. GCAAUUAACAAUUAUCGAUTT against RNASE3 showed a median seed-adjusted z-score of 0.588. Sequence CGUUAUUGCCUGUUUGGAATT against GUCY1A2 has a median seed-adjusted z-score of -0.186. With AGAACUUGAUGCUCCGAGATT against ITGA7 the median seed-adjusted z-score was 0.13. GAAUAUUCUCGAUUUAAUATT against PPP1R3D showed a median seed-adjusted z-score of 0. Work on GACCUGCUCUGUAACCUCATT against NAALADL1 yielded a median seed-adjusted z-score of -0.0444. CGCCAUCUGUGUAACUUCATT against CARD9 gave a median seed-adjusted z-score of -0.325. With CAGCUGUAGUUCUAACUAUTT against ZNF23 the median seed-adjusted z-score was -0.106. With UCAUCUUAAAGGACCGAUATT against SEC11B the median seed-adjusted z-score was 1.04 (active). GACCCAGCCGAAUACAACATT against NDUFB4 showed a median seed-adjusted z-score of -0.697. GCAACUCCUUCCUCGCUAATT against RBM17 gave a median seed-adjusted z-score of 0. In the case of CAUCACCGCUGGGUCCAAATT against FABP1, the median seed-adjusted z-score is reported as -0.302. Sequence GCCUCAGUGUUAUUCGAUATT against MAP1B has a median seed-adjusted z-score of 0.139. With CCAGUUCUUUAGGAUCUAUTT against GPR141 the median seed-adjusted z-score was -0.777. In the case of CCGUCAAGGUGUAUUUUGATT against PPIB, the median seed-adjusted z-score is reported as 0.038. In the case of GGUACAUCAUGAUAGAACATT against ABCD2, the median seed-adjusted z-score is reported as -0.102. Work on AUAGUUGACUAUUCUGAAATT against CCL18 yielded a median seed-adjusted z-score of 0.169. With GAGUUUUUCGAGCUCAUGATT against PGS1 the median seed-adjusted z-score was 1.36 (active). For CAUCAUCCAUGGUAGCUUUTT against DUOX1, the median seed-adjusted z-score was -1.09 (active). CAGUUACUAUAAAAACCGATT against ZNF711 gave a median seed-adjusted z-score of 0.254. For GCAGUGCGUUCAGUGCAAATT against FHL2, the median seed-adjusted z-score was 0.475. Sequence CCAACCUUCUGAAUACGUUTT against GPR126 has a median seed-adjusted z-score of -0.243. With GAAAGUUCAAGUACAGUGATT against CYP2E1 the median seed-adjusted z-score was 0.81. GGUUAUGUAGUAACGAGUUTT against ALS2 showed a median seed-adjusted z-score of 0. GUGUCGUACUCACAUCCAUTT against PTCH2 showed a median seed-adjusted z-score of -0.191. GCACCUUCGUCCUCAACUUTT against PROC gave a median seed-adjusted z-score of -0.228. Sequence GCUGAGAUUUUCAAUAAGATT against NR1H4 has a median seed-adjusted z-score of -0.056. With GAAUGGAAGAUUUCACCUUTT against SNAPC3 the median seed-adjusted z-score was -1.72 (active). In the case of CCCAGGAAGUUCUACUACATT against HS6ST1, the median seed-adjusted z-score is reported as -0.436. For GCCUUUACCCUUGAAGAAATT against ME3, the median seed-adjusted z-score was 0.166. For CCAUAACCGCCACACCCUUTT against GPR153, the median seed-adjusted z-score was -1.08 (active). With GAAUCCUGAUGGGUAUGAATT against CPD the median seed-adjusted z-score was -0.198. GGGUCGACCUAUUUCCGAATT against DYSF showed a median seed-adjusted z-score of -0.23. GAACUAUAUUCUUCUGUGATT against CDH1 gave a median seed-adjusted z-score of -0.24. Work on UAAUCAAUCUGGAAUGUUUTT against BMP8B yielded a median seed-adjusted z-score of 0. Sequence GCCUCAUGUAAAACCCUAUTT against MYLK has a median seed-adjusted z-score of 0.0226.
